Measured values: PubChem BioAssay AID1159580 (chemical genetic matrix, 2015)
Screen size: about 5,500 compounds; about 2,000 (36%) were called active. Inconclusive results (about 18%) are left out. No stated cut-off is given here; in the data, active means normalized growth mostly below about 0.91 (no sharp cut-off); inconclusive means no clear call, values can overlap the other calls; inactive means mostly above about 0.92. The list shows a part of the results.

Assay: chemical genetic growth profiling, strain panel (AID 1159580);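 further: tested at 20 µM; growth read once vehicle control cultures reached saturation at 30 °C; 1 = growth at the plate median or of vehicle wells; lower values mean less growth of the strain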
Conditions: growth OD

Measured: normalized growth

COc1ccc2c(=O)c(CC(=O)O)coc2c1
inactive: S. cerevisiae deletion strains, locus YJR066W, strain TOR1, hits give low values 0.902 | S. cerevisiae deletion strains, locus YJR075W, strain HOC1, hits give low values 1.01 | S. cerevisiae deletion strains, locus YKL009W, strain mrt4, hits give low values 0.981 | S. cerevisiae deletion strains, locus YKL068W, hits give low values 0.993 | S. cerevisiae deletion strains, locus YKL085W, strain MDH1 (second series), hits give low values 1.01 | S. cerevisiae deletion strains, locus YKL085W, strain MDH1, hits give low values 1.01 | S. cerevisiae deletion strains, locus YKL160W, strain elf1, hits give low values 1.04 | S. cerevisiae deletion strains, locus YKL190W, strain CNB1, hits give low values 1 | S. cerevisiae deletion strains, locus YKR001C, strain vps1, hits give low values 1.03 | S. cerevisiae deletion strains, locus YKR026C, strain gcn3, hits give low values 0.985 | S. cerevisiae deletion strains, locus YKR091W, strain srl3, hits give low values 0.99 | S. cerevisiae deletion strains, locus YLL001W, strain dnm1, hits give low values 1 | S. cerevisiae deletion strains, locus YLL026W, hits give low values 0.982 | S. cerevisiae deletion strains, locus YLL041C, strain sdh2, hits give low values 0.98 | S. cerevisiae deletion strains, locus YLR027C, strain aat2, hits give low values 0.977 | S. cerevisiae deletion strains, locus YLR039C, strain RIC1, hits give low values 1.07 | S. cerevisiae deletion strains, locus YLR058C, strain SHM2, hits give low values 0.999 | S. cerevisiae deletion strains, locus YLR102C, strain apc9, hits give low values 0.992 | S. cerevisiae deletion strains, locus YLR113W, strain HOG1, hits give low values 0.992 | S. cerevisiae deletion strains, locus YLR221C, strain rsa3, hits give low values 0.966 | S. cerevisiae deletion strains, locus YLR258W, strain gsy2, hits give low values 0.992 | S. cerevisiae deletion strains, locus YLR262C, strain YPT6 (second series), hits give low values 1 | S. cerevisiae deletion strains, locus YLR262C, strain YPT6, hits give low values 1.03 | S. cerevisiae deletion strains, locus YLR268W, strain sec22, hits give low values 1.02 | S. cerevisiae deletion strains, locus YLR320W, strain mms22, hits give low values 0.972 | S. cerevisiae deletion strains, locus YLR330W, strain CHS5, hits give low values 1.01 | S. cerevisiae deletion strains, locus YLR342W, strain FKS1 (second series), hits give low values 1.05 | S. cerevisiae deletion strains, locus YLR342W, strain FKS1, hits give low values 0.989 | S. cerevisiae deletion strains, locus YLR357W, strain rsc2, hits give low values 0.988 | S. cerevisiae deletion strains, locus YLR370C, strain arc18, hits give low values 0.974 | S. cerevisiae deletion strains, locus YLR371W, strain rom2, hits give low values 0.997 | S. cerevisiae deletion strains, locus YLR384C, strain iki3, hits give low values 0.966 | S. cerevisiae deletion strains, locus YLR418C, strain cdc73, hits give low values 0.971 | S. cerevisiae deletion strains, locus YML016C, strain PPZ1, hits give low values 1 | S. cerevisiae deletion strains, locus YML032C, strain rad52, hits give low values 1 | S. cerevisiae deletion strains, locus YML120C, strain ndi1, hits give low values 1 | S. cerevisiae deletion strains, locus YML124C, strain tub3, hits give low values 0.994 | S. cerevisiae deletion strains, locus YMR058W, strain fet3, hits give low values 0.983 | S. cerevisiae deletion strains, locus YMR078C, strain ctf18, hits give low values 0.992 | S. cerevisiae deletion strains, locus YMR125W, strain sto1, hits give low values 1 | S. cerevisiae deletion strains, locus YMR129W, hits give low values 0.985 | S. cerevisiae deletion strains, locus YMR205C, strain PFK2, hits give low values 1.05 | S. cerevisiae deletion strains, locus YMR223W, strain ubp8, hits give low values 0.994 | S. cerevisiae deletion strains, locus YMR231W, strain pep5, hits give low values 0.972 | S. cerevisiae deletion strains, locus YMR307W, strain GAS1, hits give low values 1.06 | S. cerevisiae deletion strains, locus YNL067W, strain RPL9B, hits give low values 0.999 | S. cerevisiae deletion strains, locus YNL071W, strain lat1, hits give low values 0.986 | S. cerevisiae deletion strains, locus YNL183C, strain NPR1, hits give low values 0.972 | S. cerevisiae deletion strains, locus YNL209W, strain ssb2, hits give low values 1.03 | S. cerevisiae deletion strains, locus YNL233W, strain BNI4, hits give low values 1 | S. cerevisiae deletion strains, locus YNL248C, strain rpa49, hits give low values 0.984 | S. cerevisiae deletion strains, locus YNL250W, strain rad50, hits give low values 0.96 | S. cerevisiae deletion strains, locus YNL271C, strain bni1, hits give low values 0.986 | S. cerevisiae deletion strains, locus YNL298W, strain CLA4, hits give low values 0.992 | S. cerevisiae deletion strains, locus YNL307C, strain MCK1, hits give low values 1 | S. cerevisiae deletion strains, locus YNL322C, strain KRE1 (second series), hits give low values 0.969 | S. cerevisiae deletion strains, locus YNL322C, strain KRE1, hits give low values 1 | S. cerevisiae deletion strains, locus YNR049C, strain mso1, hits give low values 0.973 | S. cerevisiae deletion strains, locus YNR052C, strain pop2, hits give low values 0.952 | S. cerevisiae deletion strains, locus YOL012C, strain htz1 1.05 | S. cerevisiae deletion strains, locus YOL147C, strain pex11, hits give low values 0.991 | S. cerevisiae deletion strains, locus YOR001W, strain rrp6, hits give low values 0.917 | S. cerevisiae deletion strains, locus YOR061W, strain CKA2, hits give low values 1.01 | S. cerevisiae deletion strains, locus YOR069W, strain VPS5, hits give low values 0.987 | S. cerevisiae deletion strains, locus YOR070C, strain gyp1, hits give low values 0.981 | S. cerevisiae deletion strains, locus YOR080W, strain dia2, hits give low values 0.981 | S. cerevisiae deletion strains, locus YOR083W, strain WHI5, hits give low values 1.04 | S. cerevisiae deletion strains, locus YOR106W, strain vam3, hits give low values 1.01 | S. cerevisiae deletion strains, locus YOR136W, strain idh2, hits give low values 0.981 | S. cerevisiae deletion strains, locus YOR144C, strain elg1, hits give low values 0.993 | S. cerevisiae deletion strains, locus YOR184W, strain ser1, hits give low values 1.07 | S. cerevisiae deletion strains, locus YOR231W, strain MKK1, hits give low values 1 | S. cerevisiae deletion strains, locus YOR265W, strain rbl2, hits give low values 0.973 | S. cerevisiae deletion strains, locus YOR270C, strain vph1, hits give low values 0.978 | S. cerevisiae deletion strains, locus YOR290C, strain snf2, hits give low values 1.01 | S. cerevisiae deletion strains, locus YOR316C, strain cot1, hits give low values 0.991 | S. cerevisiae deletion strains, locus YPL051W, strain arl3, hits give low values 0.996 | S. cerevisiae deletion strains, locus YPL055C, strain LGE1, hits give low values 1.08 | S. cerevisiae deletion strains, locus YPL078C, strain atp4, hits give low values 1.03 | S. cerevisiae deletion strains, locus YPL106C, strain sse1, hits give low values 1.03 | S. cerevisiae deletion strains, locus YPL240C, strain hsp82, hits give low values 0.974 | S. cerevisiae deletion strains, locus YPL241C, strain CIN2, hits give low values 1.01 | S. cerevisiae deletion strains, locus YPL256C, strain CLN2, hits give low values 0.983 | S. cerevisiae deletion strains, locus YPR119W, strain clb2, hits give low values 0.985 | S. cerevisiae deletion strains, locus YPR141C, strain kar3, hits give low values 0.99 | S. cerevisiae deletion strains, locus YPR163C, strain tif3, hits give low values 0.995 | S. cerevisiae deletion strains, locus YPR167C, strain met16, hits give low values 0.976 | S. cerevisiae deletion strains, strain wtn01, hits give low values 1.04 | S. cerevisiae strains, strain wild type, hits give low values 1.02
